PubChem BioAssay AID1053122 (Broad Institute, 2014)
Measured potencies and affinities stand elsewhere. Active and inactive are the calls of the source.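 The calls were made as follows: active = CTGF level falls with dose and the fitted half-maximal dose is at most twice the top valid dose; inconclusive = flat fit with 30 to 70% drop, or a poor fit; inactive = the rest.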

Assay: CTGF mRNA reduction in DLD1 cells – cell-based, DLD1 colon cancer, RT-qPCR, cherry-pick, dose response (AID 1053122)
Settings: DLD1 CTGF mRNA (YAP1 pathway), 24 h; series mostly up to 26 µM; CTGF expression fold change (lower = inhibition): at the top concentration

| Structure (SMILES) | CTGF expression fold change (lower = inhibition) |
| --- | --- |
| O=C(Nc1ccc(C(F)(F)F)cc1)Nc1ccc2c(c1)[C@H]1C[C@H](CC(=O)N3CCc4ccccc4C3)O[C@@H](CO)[C@H]1O2 | 0.502 unspecified (inactive) |
| C/C=C/c1cccc(-c2nc(C(=O)Nc3nccs3)cc3c2[C@@H](CCO)N(C(=O)NC(C)C)C3)c1 | 0.85 unspecified (inactive) |
| CCNC(=O)c1cc2c(c(-c3cccc(-c4ccccc4F)c3)n1)[C@@H](CCO)N(C(=O)CC1CC1)C2 | 0.698 unspecified (inactive) |
| C[C@@H]1CN([C@@H](C)CO)C(=O)c2cc(NC(=O)Nc3ccccc3)ccc2O[C@@H](C)CCCCO[C@@H]1CN(C)C(=O)Nc1ccccc1 | 0.865 unspecified (inactive) |
| Cc1ccc(S(=O)(=O)N[C@H]2C=C[C@H](CC(=O)NCc3ccc(Cl)c(Cl)c3)O[C@H]2CO)cc1 | 1.01 unspecified (inactive) |
| COc1ccc2c3c([nH]c2c1)[C@H](CO)NCC31CCN(C(=O)Cc2cccnc2)CC1 | 1.08 unspecified (inactive) |
| C[C@@H]1CN([C@@H](C)CO)C(=O)c2ccccc2-c2ccccc2CO[C@H]1CN(C)C(=O)Nc1ccc(-c2ccccc2)cc1 | 0.477 unspecified (inactive) |
| COc1ccc(S(=O)(=O)Nc2ccc3c(c2)C(=O)N([C@@H](C)CO)C[C@H](C)[C@@H](CN(C)S(=O)(=O)c2ccc(Cl)cc2)OCCCC[C@@H](C)O3)cc1 | 0.635 unspecified (inactive) |
| CN1CCN(C(=O)C[C@@H]2CC[C@H]3[C@@H](COc4ccc(NC(=O)C5CCOCC5)cc4C(=O)N3C)O2)CC1 | 0.869 unspecified (inactive) |
| O=C(Nc1cccc(F)c1)N1CCCCN2[C@H](C1)[C@H](c1ccc(C#Cc3cccnc3)cc1)[C@@H]2CO | 0.636 unspecified (inactive) |
| CNC[C@H]1Oc2c(NC(=O)Nc3cccc4ccccc34)cccc2C(=O)N([C@H](C)CO)C[C@@H]1C | 0.813 unspecified (inactive) |
| C[C@@H]1CN([C@H](C)CO)C(=O)c2ccccc2-c2ccccc2CO[C@@H]1CN(C)Cc1ccc2c(c1)OCCN2C | 0.751 unspecified (inactive) |
| COc1ccc(CN(C)C[C@H]2Oc3ccc(NC(=O)Nc4ccc5c(c4)OCO5)cc3CC(=O)N([C@@H](C)CO)C[C@H]2C)cc1 | 0.724 unspecified (inactive) |
| COc1ccc2c3c(n(C)c2c1)[C@@H](CO)N(Cc1ccncc1)CC31CN(C(=O)Nc2cccc(F)c2)C1 | 0.843 unspecified (inactive) |
| C[C@@H]1CC=CC[C@@H](c2cccc(Cl)c2)NC(=O)[C@@H](Cc2ccccc2)N(C)C(=O)c2ccccc2O1 (mixture of isomers) | 0.488 unspecified (inactive) |
| CN(C)C(=O)c1ccc(-c2cccc(-c3nc(C(=O)NCc4ccccc4)cc4c3[C@@H](CCO)N([S@](=O)C(C)(C)C)C4)c2)cc1 | 1.62 unspecified (inactive) |
| C[C@@H]1CN([C@H](C)CO)S(=O)(=O)c2ccc(C#Cc3ccccc3F)cc2O[C@@H]1CN(C)C(=O)Cc1cccnc1 | 0.777 unspecified (inactive) |
| CN1C(=O)c2cc(NC(=O)Cc3cccs3)ccc2OC[C@@H]2O[C@@H](CC(=O)NCCc3ccncc3)CC[C@H]21 | 1.3 unspecified [at 23.5 µM] (inactive) |
| COc1ccccc1C(=O)Nc1ccc2c(c1)C(=O)N(C)C[C@H](OC)[C@@H](C)CN(C(C)=O)[C@@H](C)CO2 | 0.589 unspecified (inactive) |

| Structure (SMILES) | CTGF expression fold change (lower = inhibition) |
| --- | --- |
| C[C@@H]1CN([C@H](C)CO)C(=O)c2ccccc2-c2ccccc2CO[C@@H]1CN(C)Cc1ccccc1C(F)(F)F | 0.554 unspecified (inactive) |
| COc1ccc(NC(=O)N(C)C[C@H]2Oc3c(NC(=O)CCCCCC(=O)Nc4ccccc4N)cccc3C(=O)N([C@H](C)CO)C[C@@H]2C)cc1 | 0.828 unspecified [at 23.5 µM] (inactive) |
| C[C@H]1CN([C@@H](C)CO)C(=O)c2cccc(NC(=O)c3ccc(-c4nccs4)cc3)c2O[C@@H]1CN(C)C(=O)Nc1ccc(C(F)(F)F)cc1 | 0.515 unspecified (inactive) |
| C[C@@H]1CN([C@H](C)CO)C(=O)c2cccc(NC(=O)c3nc4ccccc4s3)c2O[C@H]1CN(C)C(=O)Nc1ccc2c(c1)OCO2 | 0.622 unspecified [at 23.5 µM] (inactive) |
| COc1ccccc1S(=O)(=O)N1CC[C@@H]2[C@H]1c1cc(-c3cccc(C#N)c3)ccc1N(C)[C@H]2CO | 0.465 unspecified [at 23.5 µM] (inactive) |
| O=C([C@H]1[C@H](CO)[C@H]2Cn3c(ccc(-c4ccc(F)cc4)c3=O)[C@H]2N1Cc1cocn1)N1CCCCC1 | 1.02 unspecified (inactive) |
| O=C(Nc1ccc2c(c1)[C@H]1C[C@@H](CC(=O)N3CCc4ccccc4C3)O[C@@H](CO)[C@H]1O2)c1ccc2c(c1)OCO2 | 0.505 unspecified (inactive) |
| C[C@@H]1CN([C@H](C)CO)C(=O)CCCn2nncc2CO[C@@H]1CN(C)Cc1cccc(C(F)(F)F)c1 | 0.647 unspecified (inactive) |
| COCC(=O)N1CC[C@@H]2[C@H](CO)Nc3ccc(C#Cc4ccc(F)cc4)cc3[C@@H]21 | 0.472 unspecified (inactive) |
| C[C@@H]1CN([C@@H](C)CO)C(=O)c2ccccc2-c2ccccc2CO[C@@H]1CN(C)S(=O)(=O)c1cn(C)cn1 | 0.921 unspecified (inactive) |
| COc1cccc(-c2ccc([C@@H]3[C@@H](C#N)N(C(=O)Cc4ccncc4)[C@@H]3CO)cc2)c1 | 1.22 unspecified (inactive) |
| NCC[C@H]1CC[C@@H](NC(=O)NC2CCCCC2)[C@H](CO)O1 | 0.998 unspecified (inactive) |
| CCC(=O)N1C[C@H](C)[C@@H](OC)CN(C)C(=O)c2cc(NC(=O)Nc3ccc(Cl)cc3)ccc2OC[C@@H]1C | 0.537 unspecified (inactive) |
| C[C@H](CO)N1C[C@H](C)[C@@H](CN(C)S(=O)(=O)c2ccc([N+](=O)[O-])cc2)OCc2ccccc2-c2c(n(C)c3ccccc23)C1=O | 0.751 unspecified (inactive) |
| CCCNC(=O)N1[C@H](C#N)[C@@H](c2ccc(C#Cc3cccc(F)c3)cc2)[C@@H]1CO | 0.779 unspecified (inactive) |
| CC(C)(C)[S@@](=O)N1Cc2cc(C(=O)NCC(F)(F)F)nc(-c3cccc(-c4cccc(F)c4)c3)c2[C@H]1CCO | 0.913 unspecified (inactive) |
| CS(=O)(=O)N1CC(=O)N2[C@H](C1)[C@@H](c1ccc(C#Cc3ccc(F)cc3)cc1)[C@@H]2CO | 0.547 unspecified (inactive) |
| C[C@@H]1CN([C@H](C)CO)C(=O)CCCn2nncc2CO[C@@H]1CN(C)C(=O)c1cc(-c2ccccc2)on1 | 0.625 unspecified (inactive) |
| CCC(=O)N1Cc2cc(C(=O)NCc3cccc(F)c3)nc(-c3cccc(C4=CCCC4)c3)c2[C@H]1CCO | 0.82 unspecified (inactive) |
